Inconclusive results are not listed. A number with no mark means an inactive call. The source made the active and inactive calls. The call rests on the fitted dose curve; in most records, active means well fitted inhibition curve with a large enough effect; inconclusive means small, poorly fitted or top-dose-only effect; inactive means no such curve, though single readings can be large or run the other way.
Experiment: Confirmatory qHTS for small molecule stabilizers of the endoplasmic reticulum resident proteome: Secreted ER Calcium Modulated Protein (SERCaMP) assay (AID 1508628); further: nearly all actives have a fitted effect of over 40% in size
Conditions: SERCaMP secreted luciferase ER calcium/proteostasis reporter; series mostly up to 76.3 µM; activity change, negative = decrease: at the top concentration
Excerpt: Assay Provider: Brandon K. Harvey Ph.D.
National Institute on Drug Abuse, National Institutes of Health, Baltimore, MD
Endoplasmic reticulum (ER) dysregulation is associated with human pathologies including neurodegenerative, cardiovascular, muscular, and diabetic conditions. Maintenance of ER calcium is critical for functions of the ER and its depletion can lead to loss of ER resident proteins, in a process termed exodosis. Therapeutic compounds capable of attenuating the redistribution of ER proteins under pathological conditions may slow or stop disease progression. To identify such compounds, we performed a quantitative high-throughput screen (qHTS) using the SERCaMP assay, which monitors secretion of ER resident proteins triggered by calcium depletion.
SERCaMP was initially developed as a reporter of ER calcium homeostasis using a Gaussia luciferase with a modified signal peptide and carboxy-terminus (GLuc-SERCaMP), modifications that confer secretion of the reporter in response to ER calcium depletion (Henderson et al., 2014). The assay was used to screen 9,501 compounds, including a collection of drugs approved by the FDA (US), EMA (EU), NHI (Japan), and HC (Canada) regulatory agencies (Huang et al., 2011). Since the SERCaMP reporter reflects the exodosis phenomenon (Trychta et al., 2018a), compounds identified in the screen have the potential to prevent exodosis by different mechanisms such as stabilizing ER calcium or augmenting ERS retrieval.
1. Henderson, M.J., Wires, E.S., Trychta, K.A., Richie, C.T., and Harvey, B.K. (2014). SERCaMP: a carboxy-terminal protein modification that enables monitoring of ER calcium homeostasis. Mol Biol Cell 25, 2828-2839.
2. Huang, R., Southall, N., Wang, Y., Yasgar, A., Shinn, P., Jadhav, A., Nguyen, D.T., and Austin, C.P. (2011). The NCGC pharmaceutical collection: a comprehensive resource of clinically approved drugs enabling repurposing and chemical genomics. Sci Transl Med 3, 80ps16.
3. Trychta, K.A., Back, S., Henderson, M.J., and Harvey, B.K. (2018a). KDEL Receptors Are Differentially Regulated to Maintain the ER Proteome under Calcium Deficiency. Cell Rep 25, 1829-1840 e1826.
SEQUENCE No. (1, 2, 3, etc.); […] (e.g., Cells, Incubation, Reagent, etc.); VALUE and DESCRIPTION.
1; Reagent; 5 uL; 1000 SH-SY5Y cells per wells
3; Compound; 23 nL; Control inhibitor / compound library
5; Reagent; 100 nM; Thapsigargin
7; Reagent; 1 uL; 0.5x coelenterazine
8; Detection; Luminescence; ViewLux imaging system
NOTES (numbers refer to sequence above)
1; SH-SY5Y human neuroblastoma cells stably expressing GLuc-SERCaMP (SH-SY5Y-GLuc-ASARTDL) cells were seeded in 1,536 well white tissue culture treated plates (Corning, Cat# 7464) in DMEM-high glucose-sodium pyruvate (ThermoFisher Scientific, Cat #10569) supplemented with 10% bovine growth serum (Hyclone), 10 U/ml penicillin (Gibco), 10 ug/ml streptomycin (Gibco), and 20 mM HEPES.
2; Assay plates were incubated for 5 hour at 37C in a humidified incubator containing 5% CO2.
3; qHTS libraries (23 nl, final concentrations of 1.53 uM, 7.67 uM, 38.3 uM) or controls (neutral control: DMSO, positive control: dantrolene) were added using a Kalypsis pin-tool Robotic System equipped with 1536 pinheads.
4; Cells were then incubated for 16 hours at 37C, 5% CO2.
5; Thapsigargin was added at 100 nM to deplete ER calcium stores.
6; Cells were incubated for 4 hour (37 °C, 5% CO2)
7; Gaussia luciferase in the medium was measured by adding 1 ul of 0.5x coelenterazine (final concentration 0.07x) prepared in Gaussia Luciferase Glow Assay Buffer (Pierce), without addition of the Cell Lysis Buffer Reagent.
8; Luminescence was measured using a ViewLux […] CCD imaging system (Perkin Elmer) equipped with clear filters. […] The same controls were also used for the calculation of the Z' factor, a measure of assay quality control, as previously described (Zhang et al., 1999). […]
On the % scale 0 is the no-effect control and ±100 the full control effect; potency means the concentration at half of the fitted maximal effect.

SMILES | activity change, negative = decrease | Potency
NCc1cc(=O)[nH]o1 | -11.5% | 
CNCCc1ccc(O)c(O)c1 |  | 39.8 µM (active)
O=[N+]([O-])c1c2ccccc2cc2ccccc12 | 10.1% [at 156 µM] | 
CC=C(C)C(=O)O[C@H]1C(C)=C2[C@@H]3OC(=O)[C@@](C)(O)[C@@]3(O)[C@@H](OC(=O)CCC)C[C@](C)(OC(C)=O)[C@@H]2[C@@H]1OC(=O)CCCCCCC | 12.7% | 
C[C@H]1CCCC=CC2C[C@H](O)C[C@@H]2[C@H](O)C=CC(=O)O1 (stereo partly specified) | -51.1% | 
CN1CCN(c2ccc([N+](=O)[O-])c3no[n+]([O-])c23)CC1 | -9.86% | 
Nc1ccc(N=Nc2ccccc2)cc1 |  | 44.7 µM (active)
C/C=C(/C)C(=O)O[C@H]1C(C)=C2[C@H]([C@@H]1OC(=O)CCCCCCC)[C@@](C)(OC(C)=O)C[C@H](OC(=O)CCC)[C@@]1(O)[C@H]2OC(=O)[C@@]1(C)O |  | inactive
Clc1ccc(C(c2ccc(Cl)cc2)n2cc[n+](CC(OCc3ccc(Cl)cc3Cl)c3ccc(Cl)cc3Cl)c2)cc1 (stereo unspecified) | 54.6% | 
Nc1c(Cl)c(Cl)c(Cl)c(Cl)c1Cl | 13.6% [at 156 µM] | 
NC1CCc2cc(O)c(O)cc2C1 (stereo unspecified) | -6.22% [at 38.8 µM] | 

From PubChem BioAssay (NCATS)
